Assay type in all cases: functional
Assay [1] deals with Plasmodium falciparum. As to the kind of experiment: GSK_TCMDC: Inhibition of Plasmodium falciparum 3D7 in whole red blood cells, using parasite LDH activity as an index of growth. Test compounds present at 2uM.
Assay [2] concerns Plasmodium falciparum. Briefly: GSK_TCMDC: Inhibition of Plasmodium falciparum Dd2 in whole red blood cells, using parasite LDH activity as an index of growth. Test compounds present at 2uM.
The subject of assay [3] is HepG2. Briefly: GSK_TCMDC: Percent inhibition of human HepG2 cell line. Test compounds present at 10uM.

The structures appear in SMILES notation.

Usually Inhibition stands for how much of the control response was suppressed. For `COc1cccc2cc(C(=O)N[C@@H](CC(C)C)C(=O)N[C@H](C=NN3CCOC3=O)Cc3ccccc3)oc12`, the Inhibition is reported as 96% in assay [1], 70% in assay [2] and 6% in assay [3].
For `O=C(Nc1ccc(N2CCC(Nc3ccccn3)CC2)cc1)c1cnc(Cl)c(Cl)c1.O=C(O)C(F)(F)F`, in that order: 83%, 1% and 46%.
For `O=C(O)/C=C\C(=O)O.O=c1c2sc(-c3ccc(Cl)cc3)cc2ncn1Cc1ccc(OCCN2CCCC2)c2ccccc12` the same measures were 100%, 81% and 38%.
For `Cl.Cn1ncc2c3c(CCN4CCC(NCc5cc6c(cn5)OCCO6)CC4)c(Cl)cnc3ccc21`, in that order: 95%, 34% and 1%.
With `COc1ccccc1CNC(=O)CCn1c(=O)[nH]c2ccsc2c1=O`, the Inhibition was 85% in assay [1], 75% in assay [2] and 0% in assay [3].
Consider `CCc1cccc(C)c1-n1nc(-c2cc(C(C)(C)C)oc2C)cc1N`, for which the Inhibition in assay [1] stood at 95%; in assay [2] it was 95%; in assay [3], 4%.
Turning to `O=C(Nc1ccc2ccccc2n1)c1ccccc1-c1ccccc1`, the Inhibition in assay [1] came to 90%; in assay [2] it was 83%; in assay [3], 14%.
For `CN1CCN(CCCN(Cc2ccc(-c3cccc(CNCc4ccc5c(c4)OCO5)c3)cc2)C(=O)NC2CCCCC2)CC1.O=C(O)C(F)(F)F` the same measures were 95%, 92% and 31%.
For `Cc1c(Cl)cccc1S(=O)(=O)Nc1ccc(CCN2CCC(N)CC2)cc1.Cl` the same measures were 90%, 4% and 23%.
In the case of `O=C(C=Cc1ccc(Cl)c(Cl)c1)NCCCCCN1CCCC(CCCNS(=O)(=O)c2ccc(Br)cc2)C1` (stereo not drawn), the Inhibition is 88% in assay [1], 5% in assay [2] and 43% in assay [3].
For `O=C1Nc2cccc3c2C1(CCCCN1CCC(c2c(-c4ccccc4)[nH]c4ccccc24)CC1)CCC3` (stereo not drawn) the same measures were 84%, 33% and 18%.
For `CCC[C@@H]([C@@H](CC(C)C)C(=O)N[C@@H](CCCCNC(=O)OCc1ccccc1)C(=O)Nc1ncccn1)N(O)C=O` the same measures were 100%, 98% and 3%.
For `CCc1cc(N2CCN(c3ccccc3F)CC2)nc(SCc2ccc(C(=O)NC3CC3)o2)n1` the same measures were 90%, 94% and 9%.
With `CCC(C)(C)C1CCc2nc(N)nc(N)c2C1.Cl` (stereo not drawn), the Inhibition amounted to 95% in assay [1], 97% in assay [2] and 71% in assay [3].
For `COc1cc(C(=O)Nc2nc3ccccc3[nH]2)ccc1OCC(=O)Nc1cccc(C(F)(F)F)c1` the same measures were 100%, 33% and 33%.
For `FC(F)(F)c1ccc(NC(=S)N2CCC(CCN3CCC(c4c[nH]c5ccccc45)CC3)CC2)cc1`, in that order: 98%, 37% and 44%.
As for `OCCN1CCN(c2nc(Nc3cccc(F)c3)c3cnn(-c4ccccc4)c3n2)CC1`, the Inhibition in assay [1] was 100%; in assay [2], 76%; in assay [3], 89%.
On to `Cc1cc(N[C@@H](CC(C)C)C(=O)NCc2cccs2)nc(NCCc2ccc(F)cc2)n1.O=C(O)C(F)(F)F`, for which the values for the Inhibition in assay [1], in assay [2] and in assay [3] were 100%, 59% and 20%, respectively.
As for `Cc1ccc(CCC(C)NCC(O)c2cccc(C(F)(F)F)c2)cc1` (stereo not drawn), the Inhibition in assay [1] was determined as 99%; in assay [2], 98%; in assay [3], 0%.
Consider `Cc1ccc2[nH]c(C)cc(=NN=Cc3ccc(Cl)cc3)c2c1`, for which the values for the Inhibition in assay [1], in assay [2] and in assay [3] were 100%, 35% and 0%, respectively.
Consider `CCOC(=O)c1ccc(NC(=O)c2ccccc2C(=O)O)cc1`, for which the Inhibition in assay [1] is on record as 92%; in assay [2], 0%; in assay [3], 2%.
`CC1CCC(C(C)C)C(OC(=O)CSc2nnc3c(n2)[nH]c2ccccc23)C1` (stereo not drawn): the Inhibition stood at 88% in assay [1], 74% in assay [2] and 0% in assay [3].
For `CC(=O)C=C1CC(=O)N(C[C@@H](O)[C@H]2O[C@@H]3OC(C)(C)O[C@@H]3[C@H]2O)c2ccccc2N1`, in that order: 90%, 2% and 0%.
As to `COc1ccc2nccc(N3CCC(SCCNS(=O)(=O)c4ccc5c(c4)NC(=O)CS5)C3)c2n1.Cl` (stereo not drawn), the Inhibition was 99% in assay [1], 17% in assay [2] and 20% in assay [3].
For `O=C(/C=C/c1ccc(Cl)c(Cl)c1)NCCCCCN1CCC(NC(=O)Nc2ccc(OC(F)F)cc2)CC1`, the Inhibition was determined as 100% in assay [1], 18% in assay [2] and 33% in assay [3].
For `COc1ccc(CNC2CCN(C)CC2)cc1-c1cccc(S(=O)(=O)NCc2ccccc2)c1.O=C(O)C(F)(F)F` the same measures were 100%, 7% and 43%.
Consider `COc1ccc(Nc2ccnc3cc(-c4ccccn4)ccc23)cc1OC.Cl`, for which the Inhibition came out at 91% in assay [1], 26% in assay [2] and 14% in assay [3].
Consider `CC(C)c1ccc(NC(=O)Nc2ccc(Cn3ncc(N4CCCNCC4)c(Cl)c3=O)cc2)cc1.O=C(O)C(F)(F)F`, for which the Inhibition turned out to be 85% in assay [1], 27% in assay [2] and 11% in assay [3].
On to `C=CCc1cc(SC)ccc1Oc1ccc(N)cc1.Cl`, for which the Inhibition is listed as 96% in assay [1], 2% in assay [2] and 12% in assay [3].
Regarding `COc1cc(CCNc2nc(NCc3ccccc3-c3ccccc3)nc(N3CCC(N)CC3)n2)ccc1O.O=C(O)C(F)(F)F`, the Inhibition in assay [1] is 100%; in assay [2] it was 70%; in assay [3], 25%.
On to `Cc1ccc2[nH]c3c(c2c1)CC(C(=O)NCCC(C)C)NC31CCN(Cc2ccccc2)CC1` (stereo not drawn), for which the Inhibition in assay [1] was 95%; in assay [2], 50%; in assay [3], 15%.
On to `Cl.N#Cc1ccc(NC(=O)c2ccc(Cc3ccc4c(c3)CCN(C3CCC3)CC4)cn2)cc1`, for which the Inhibition came out at 91% in assay [1], 2% in assay [2] and 66% in assay [3].
For `Cc1cccc2nc(-c3cccc(-c4cccc(CN5CCCC5CN)c4)c3)[nH]c12.O=C(O)C(F)(F)F` (stereo not drawn) the same measures were 100%, 72% and 15%.
Take `CC(C)CC(=O)NC1CCN(Cc2c(-c3cccs3)nc3ccccc3c2C(=O)N[C@@H](C)C2CCCCC2)CC1`: the values for the Inhibition in assay [1], in assay [2] and in assay [3] were 96%, 97% and 0%, respectively.
Consider `CN(C)c1ccc(CN2CCC(NC(=O)c3ccc(-c4ccccc4Cl)s3)CC2)cc1.O=C(O)C(F)(F)F`, for which the Inhibition in assay [1] is listed as 82%; in assay [2], 27%; in assay [3], 35%.
With `COc1ccc2nccc(N3CCC(NCCNCc4ccc5c(n4)NC(=O)CS5)C3)c2n1.Cl` (stereo not drawn), the Inhibition came out at 100% in assay [1], 5% in assay [2] and 0% in assay [3].
With `CC(CNC1CCN(CCn2c(=O)ccc3ccc(F)cc32)CC1)c1ccccc1` (stereo not drawn), the Inhibition in assay [1] is reported as 85%; in assay [2], 4%; in assay [3], 0%.
On to `CC(C)NC(=O)c1cccc(-c2ccc(OCCN3CCCC3c3cc4ccccc4[nH]3)cc2)c1` (stereo not drawn), for which the Inhibition in assay [1] was found to be 100%; in assay [2] it was 34%; in assay [3], 25%.
For `CCOC(=O)N1NC(=O)N(c2ccccc2)C1(c1ccccc1)c1ccccc1` the same measures were 96%, 82% and 5%.
Regarding `Cc1ccc(O)c(-c2cc(C(=O)Nc3ccc(S(=O)(=O)N4CCCC(C)C4)cc3)[nH]n2)c1` (stereo not drawn), the Inhibition in assay [1] is 96%; in assay [2] it was 97%; in assay [3] it was 27%.
Take `Cc1cc(NC(=O)c2cccs2)ccc1OC1CCN(Cc2ccc(F)cc2)CC1.O=C(O)C(F)(F)F`: the Inhibition in assay [1] is 94%; in assay [2], 92%; in assay [3], 7%.
Take `CCOc1ccc(C(=O)N2CCOC(CCN3CCC(c4ccccc4)CC3)(c3ccc(Cl)c(Cl)c3)C2)cc1` (stereo not drawn): the Inhibition in assay [1] is listed as 88%; in assay [2], 71%; in assay [3], 14%.
For `COc1ccc2nccc([C@@H](O)CN3CCC(CO)(NCc4cc5ccccc5o4)CC3)c2c1.O=C(O)C(=O)O` the same measures were 85%, 7% and 12%.
Take `Cc1cccc2nc(-c3ccc(-c4ccc(CN5CCCCC5)cc4)cc3)[nH]c12.O=C(O)C(F)(F)F`: the Inhibition in assay [1] came out at 100%; in assay [2], 99%; in assay [3], 27%.
For the compound `O=C(/C=C/c1ccc(C(F)(F)F)cc1)NCCCCCN1CCCN(C(=O)Nc2ccc(Cl)cc2)CC1`, the Inhibition in assay [1] was 99%; in assay [2], 0%; in assay [3], 28%.
On to `Cc1nc(Nc2ccc(F)cc2)nc(N2CCc3cc(O)ccc3C2C)c1C.Cl` (stereo not drawn), for which the Inhibition in assay [1] came to 99%; in assay [2], 97%; in assay [3] it was 0%.
For `COC(=O)c1ccc(C2OC3(C(=O)c4ccccc4C3=O)C(OC)=C2Cl)cc1C(C)=O` (stereo not drawn) the same measures were 99%, 85% and 0%.
For `CCNc1cc(C(=O)N[C@@H](Cc2ccccc2)[C@H](O)CNC2(CCC(C)C)CC2)cc(N2CCCCS2(=O)=O)c1.Cl`, the Inhibition in assay [1] was determined as 90%; in assay [2], 52%; in assay [3], 6%.
For `O=C(Cc1cccc(OCCCN(Cc2cccc(C(F)(F)F)c2Cl)CC(c2ccccc2)c2ccccc2)c1)NCc1ccco1` the same measures were 94%, 84% and 2%.
For `Cc1ccc(-n2cc(CNCC3CCN(CCO)CC3)c(-c3ccc(F)cc3)n2)cc1`, in that order: 91%, 18% and 29%.
For `COc1cccc2sc(N3CCN(C(=O)c4ccc([N+](=O)[O-])o4)CC3)nc12` the same measures were 95%, 67% and 0%.
`O=C(/C=C/c1ccc(I)cc1)NCCCCCN1CCC(c2c[nH]c3ccccc23)CC1`: the Inhibition is listed as 95% in assay [1], 2% in assay [2] and 43% in assay [3].
For `CC(C)(C)c1ccc(CN2CCC(CNC(=O)c3cc(-c4cccc(C(F)(F)F)c4)cs3)C2)cc1.O=C(O)C(F)(F)F` (stereo not drawn) the same measures were 100%, 84% and 80%.
As to `S=C(NCCc1ccccc1)Nc1ccc2ncsc2c1`, the Inhibition in assay [1] came out at 96%; in assay [2], 3%; in assay [3], 0%.
For `CCCc1ccc(S(=O)(=O)Nc2ccc3c(c2)CCC3)cc1` the same measures were 96%, 0% and 8%.
For `CC(C)CC(=O)N1CCNC[C@@H]1C(=O)NC1CC1.O=C(O)C(F)(F)F`, in that order: 82%, 0% and 0%.
For `Cc1cccc2nc(-c3ccc(-c4cccc(CN5CCCC5CN)c4)s3)[nH]c12.O=C(O)C(F)(F)F` (stereo not drawn), in that order: 91%, 45% and 20%.
Take `CN(C)c1ccc(-c2csc(C(=O)NC3CCN(Cc4ccc(C(C)(C)C)cc4)C3)c2)cc1.O=C(O)C(F)(F)F` (stereo not drawn): the Inhibition in assay [1] worked out at 99%; in assay [2], 50%; in assay [3], 26%.
For `COc1cccc(Nc2nnc(SCC(=O)NNC(=O)c3ccccn3)s2)c1` the same measures were 99%, 95% and 52%.
For `O=C(Nc1ccccc1F)NC1CCN(c2ccnc(Nc3ccc(F)cc3)n2)CC1`, in that order: 99%, 63% and 13%.
In the case of `Cc1cc(OCC2CCN(c3ncc(C(=O)NC4CC4)cc3Cl)CC2)ccc1F`, the Inhibition in assay [1] is on record as 96%; in assay [2] it was 96%; in assay [3] it was 16%.

Values taken from ChEMBL document CHEMBL1157539, “Thousands of chemical starting points for antimalarial lead identification” (Nature, 2010).
